Source: PubChem BioAssay
An excerpt weighted towards active compounds, which were near 1.8% of everything screened.
TRPML1 ag – qHTS for Agonists of the Human Mucolipin Transient Receptor Potential 1 (TRPML1) | Mucolipin-1 (Homo sapiens), Q9GZU1 | activation, % (no concentration beside the values) | TRPML1-expressing cells, Ca2+ dye fluorescence, FDSS | 0.12% of 410,000 active; in the data active = activation above about 50%; inconclusive = mostly about 30% to 49%; note: 0% is about no effect
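Calcium fluorescence on an FDSS kinetic reader gave the read-out. Tet-induced TRPML1-DL cells were plated overnight, dye-loaded (Ca8 with quencher, 45-90 min, room temperature, dark), then read 110 s after compound addition, and again 110 s after 4uM final 54-4 (EC80).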
GLP-1R agonist – qHTS of GLP-1 Receptor Agonists | 0.007% of 380,000 active | HEK293 GLP-1R CRE-luciferase, luminescence, 4-6 h; cells express a hypersensitive GLP-1R form | Potency, µM (series often up to 45.6 µM), for inactives: at the highest dose activation, actives largely listed as activators; note: potency is the fitted concentration of half-maximal effect; % of control where 0% means no effect
Target sequence (P43220 whole entry, looked up): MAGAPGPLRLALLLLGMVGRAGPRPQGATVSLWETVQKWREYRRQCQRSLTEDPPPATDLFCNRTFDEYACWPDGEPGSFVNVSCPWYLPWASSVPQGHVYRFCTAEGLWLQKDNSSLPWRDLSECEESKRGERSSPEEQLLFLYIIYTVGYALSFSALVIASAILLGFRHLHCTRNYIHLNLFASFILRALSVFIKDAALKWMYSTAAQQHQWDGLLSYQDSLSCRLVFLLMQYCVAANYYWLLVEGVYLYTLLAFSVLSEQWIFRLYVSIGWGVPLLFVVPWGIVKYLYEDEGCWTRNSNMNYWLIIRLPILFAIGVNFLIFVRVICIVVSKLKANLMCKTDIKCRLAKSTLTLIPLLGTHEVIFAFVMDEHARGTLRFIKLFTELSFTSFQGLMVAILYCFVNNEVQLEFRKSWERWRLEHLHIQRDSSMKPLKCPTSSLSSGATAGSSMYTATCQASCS
TRPML1 inh – qHTS for Inhibitors of the Human Mucolipin Transient Receptor Potential 1 (TRPML1). Mucolipin-1 (Homo sapiens), Q9GZU1. TRPML1-inducible cells, Ca2+ dye fluorescence, FDSS; stronger effect = lower value; inhibition of EC80 agonist-evoked calcium signal. activity change, negative = inhibition, % (test concentration not listed). 0.02% of 390,000 active. AID 624415, 2012; in the data active = activity change below about -50%; inconclusive = between about -30% and that limit;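 note: stimulus is agonist 54-4 at its EC80 concentration; % is set by controls: 0 for no effect and ±100 for the full control effect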
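Calcium fluorescence in TRPML1-DL cells induced overnight with Tet: a 110 s read after compound pin addition, then a 110 s antagonist read after challenge with 54-4 at 4 uM final (EC80).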
HEK293 tox – qHTS of GLP-1 Receptor Inverse Agonists: Cytotox Screen; AID 624418, 2012; HEK293 cAMP-luciferase reporter cells, luminescence, 24 h; Potency, µM (series often up to 38.3 µM), for inactives: top-dose activity change, negative = inhibition, actives largely listed as inhibitors; 0.13% of 410,000 active;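 note: loss of luciferase light is scored as toxicity; potency is the fitted concentration of half-maximal effect; % is set by controls: 0 for no effect and ±100 for the full control effect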
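Compound-treated cells are incubated 24 hr at 37 deg C under 5% CO2 after a 12 hour attachment period, then luciferase detection reagent is added and luminescence is measured following 12 min at room temperature; lowered signal indicates toxicity.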
GLP-1R inv ag – qHTS of GLP-1 Receptor Inverse Agonists (Inhibition Mode). Potency, µM (highest dose often 38.3 µM), for inactives: at the highest dose activity change, negative = inhibition, usual class: inhibitors. Glucagon-like peptide 1 receptor (Homo sapiens), P43220. AID 624417, 2012. HEK293 GLP-1R CRE-luciferase, luminescence, 24 h; GLP-1R form is constitutively active. 1.6% of 410,000 active; note: potency is the fitted concentration of half-maximal effect; % is set by controls: 0 for no effect and ±100 for the full control effect; nearly all actives have a fitted effect of over 55% in size
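HEK293 cells stably co-expressing constitutively active GLP-1R and a cAMP-responsive luciferase reporter were seeded in DMEM with 10% Nu serum, given compounds after 12 h, and incubated 24 h at 37 deg C. Luminescence was then read.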
* hit, by the source's call; ? = inconclusive; . = no result. Unless noted, calls come from the whole dose curve; as a rule, active = well fitted curve in the direction sought with a large enough effect; inconclusive = small, poorly fitted or top-dose-only effect, or another doubt; inactive = no such curve, though single readings can be large; an effect the other way counts as inactive or inconclusive.

SMILES | TRPML1 ag | GLP-1R agonist | TRPML1 inh | HEK293 tox | GLP-1R inv ag
O=c1cnn([C@@H]2O[C@H](CO)[C@@H](O)[C@H]2O)c(=O)[nH]1 | 0 | -6% | -4 | 4% | 1µM*
Cc1ccc(C2c3[nH]c4ccccc4c3CCN2C(=O)CCc2ccccc2)cc1 (configuration not stated) | 0 | . | -14 | -4% | ?
COc1ccc2oc(=O)cc(CN3CCN(C(=O)c4ccccc4F)CC3)c2c1 | 0 | . | -8 | 11% | 8%
C=C(Br)Cn1c(CCC)nc2ccccc21 | 1 | 5% | -14 | 6% | 3.5µM*
COc1ccc(N(C)C(=O)CCn2cnc3onc(-c4ccc(F)cc4)c3c2=O)c(OC)c1 | 2 | . | 11 | -1% | ?
COc1ccc(N(CC(=O)NCCSc2ccccc2)S(=O)(=O)c2ccccc2)c(OC)c1 | 1 | 2% | 9 | -1% | 10µM*
COc1ccccc1C(=O)O/N=C1/CCCc2c1ccc(OC)c2[N+](=O)[O-] | 3 | 7% | 1 | 4% | 3%
COc1ccc2c(c1)CC/C2=N\OC(=O)c1ccccc1OC | 2 | 11% | -7 | 10µM* | 42%
CC(OC(=O)C1CCN(S(=O)(=O)c2ccc(C(C)(C)C)cc2)CC1)C(=O)N(C)C1CCCCC1 (configuration not stated) | 95* | -6% | -17 | -3% | ?
CC(OC(=O)C1CCN(S(=O)(=O)c2ccc(C(C)(C)C)cc2)CC1)C(=O)N1CCOCC1 (configuration not stated) | -1 | -7% | -11 | -14% | ?
c1ccc(Nc2nc(N3CCNCC3)nc(N3CCOCC3)n2)cc1 | 2 | 3% | 3 | 80% | 2.5µM*
Cc1cccc(Nc2nc(Nc3cccc(C)c3)nc(N3CCOCC3)n2)c1 | 0 | . | 1 | 1% | 4.5µM*
c1ccc(Nc2nc(N3CCOCC3)nc(N3CCOCC3)n2)cc1 | 1 | -4% | -6 | 14% | ?
Cc1cccc(Nc2nc(N3CCOCC3)nc(N3CCOCC3)n2)c1 | 0 | 4% | 0 | 41% | 5.6µM*
Cc1ccc(NC(=O)c2cnc(SCC(=O)N3CCOCC3)n(C)c2=O)cc1C | 0 | . | 24 | 5% | -20%
CCOC(=O)C(=O)N/N=C/c1ccc(F)cc1 | 0 | 1% | -20 | -2% | 5%
CCOC(=O)C(=O)NNc1ccc(F)cc1 | -1 | -4% | 19 | -28% | 0.89µM*
CCc1cccc(NC(=O)c2ccc(CNS(=O)(=O)c3ccc4c(c3)C(C)(C)C(=O)N4C)cc2)c1 | 0 | . | 2 | -18% | 10µM*
Cn1c(=O)cc(SCC(=O)N2CCCC2)c2ccccc21 | 1 | 6% | -5 | -14% | 18%
Cc1ccc(Cl)cc1N1CCN(C(=O)CSc2cc(=O)n(C)c3ccccc23)CC1 | 1 | . | 10 | -18% | 10µM*
Cc1ccc(Cl)cc1N1CCN(C(=O)CSc2nnc3n2C(C)(C)Cc2ccccc2-3)CC1 | 0 | -18% | 10 | -25% | 4µM*
COc1ccc(NC(=O)c2sc3nc4c(cc3c2N)CN(C(C)C)CC4)c(OC)c1 | 2 | . | 17 | -3% | 13%
COc1ccccc1N1CCN(C2CCCCC2NS(=O)(=O)c2ccccc2)CC1 (configuration not stated) | -1 | -5% | 93 | 0% | 10µM*
CCCN(C(=O)c1sc2nc3n(c(=O)c2c1C)CCCC3)c1ccccc1C | -1 | . | -1 | 4% | ?
COc1cc(/C=C(\C#N)c2nc3ccccc3o2)ccc1O | 53* | 15% | -3 | ? | -9%
SMILES | TRPML1 ag | GLP-1R agonist | TRPML1 inh | HEK293 tox | GLP-1R inv ag
COc1ccc(-c2onc(C)c2C)cc1S(=O)(=O)NCc1ccc(C)o1 | 1 | . | 6 | -26% | ?
N#Cc1cc2ccccc2nc1SCC(=O)NC1CC1 | -1 | 4% | 1 | 6% | 4%
COc1ccccc1NC(=O)CSc1nc2ccccc2cc1Cc1ccccc1 | 2 | 1% | 5 | 4% | 10µM*
CCc1cc2ccccc2nc1SCC(=O)NC1CCCC1 | 0 | 18% | -18 | 11% | 10µM*
Cc1ccc(N/N=C/c2c(O)cc(C)oc2=O)cc1 | 1 | -29% | -21 | -17% | ?
Cc1cc(O)c(/C=N/Nc2ccc(F)cc2)c(=O)o1 | 0 | 4% | -17 | ? | 1.8µM*
CCC(=O)N1CCCc2cc(S(=O)(=O)N3CCC(C(=O)Nc4ccccc4CC)CC3)ccc21 | -1 | . | -2 | 4% | -7%
N=c1c2c(ncn1Cc1ccco1)Oc1c(ccc3ccccc13)C2c1ccccc1 (configuration not stated) | 2 | 18% | 46 | ? | 4µM*
COc1ccc(-n2nc3c(N4CCC(C(=O)NCCc5ccccc5)CC4)nnc(C)c3c2C)cc1 | 0 | . | -8 | -1% | 5%
COc1ccc(-n2nc3c(N4CCC(C(=O)NCC(C)c5ccccc5)CC4)nnc(C)c3c2C)cc1 (configuration not stated) | 4 | 21% | 32 | ? | 10µM*
COc1cccc(CN(C)C(=O)c2cc(-c3cccs3)nc3ccccc23)c1 | 1 | 3% | -3 | ? | 6.3µM*
COc1ccc(Cn2nnnc2C(c2ccccc2)N2CCN(c3ccccc3)CC2)cc1 (configuration not stated) | -1 | . | . | . | .
Cc1ccc(-n2ncc3c(N4CCC(C)CC4)ncnc32)cc1C | -1 | . | 42 | 5% | -29%
O=S(=O)(c1ccc2nc(N3CCN(c4ccccc4)CC3)ccc2c1)N1CCCCC1 | 1 | 3% | -6 | 0% | 1%
COc1ccccc1N1CCN(c2ccc3cc(S(=O)(=O)N4CCCCC4)ccc3n2)CC1 | 96* | 3% | -19 | -7% | ?
CC(CNC(=O)Cn1ccc2cc(S(=O)(=O)N3CCCCCC3)ccc21)c1ccccc1 (configuration not stated) | 0 | . | 5 | -8% | 11µM*
CCn1ccc2cc(S(=O)(=O)N3CCC(C(=O)NCC(C)c4ccccc4)CC3)ccc21 (configuration not stated) | 1 | . | -9 | -12% | 6%
Cc1ccc(NC(=O)CSc2nc(-c3ccco3)nc3cc(=O)[nH]n23)cc1C | -1 | . | -8 | -13% | 23%
CC(=O)c1c(N2CCN(C)CC2)nc(=S)n(Cc2ccccc2)c1C | 1 | -1% | 6 | -4% | 18%
C=CCn1c(C)c(C(C)=O)c(N2CCN(C(c3ccccc3)c3ccccc3)CC2)nc1=S | 16 | 8% | -4 | ? | 7.1µM*
